Screening data deposited in PubChem BioAssay by National Center for Advancing Translational Sciences (NCATS).
This excerpt belongs to a sample that is enriched for hits.
Pf Dd2 inh = inhibitors of Plasmodium falciparum Dd2 growth; P. falciparum Dd2 growth, SYBR Green, 72 h; Potency, µM (titrated, usually from 28.9 µM), for inactives: at the highest dose activity, negative = inhibition, actives largely listed as inhibitors; 120,000 compounds, 4.3% hits; active means well fitted inhibition curve with a large enough effect;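 further: plate controls were DMSO vehicle for no effect and reference drug for full effect; nearly all actives have a fitted effect of over 65% in size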
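Infected erythrocytes (Dd2, 0.3% parasitemia, 2.5% hematocrit final) are added to compound in RPMI-1640/Albumax II medium, grown 72 h at 37C in low oxygen, then lysed with saponin/Triton-X containing SYBR Green and read by fluorescence.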
The depositor's hits bear a star; i = inactive; [ ] = remark or other dose. Potency means the concentration at half of the fitted maximal effect.

SMILES	Pf Dd2 inh
CCOC(=O)Cn1cc2c(c1-c1ccc(Cl)cc1)c(=O)n(C)c(=O)n2C	-7%
COc1cccc(C(=O)NCCn2ccn3nc(-c4ccc(C)cc4C)cc3c2=O)c1OC	i
O=C(Nc1cccc(F)c1)C1CCN(S(=O)(=O)c2ccc3[nH]c4c(c3c2)CCCCC4)CC1	11µM*
O=c1n(Cc2cc(F)cc(F)c2)nc2n1CCCCC2	i
CN(CC1CCCCO1)C(=O)c1coc(COc2ccc3c(c2)OCO3)n1 (configuration not stated)	-15%
CC(C)CNC(=O)Nc1cccc(-c2ccc(N3CCC(C)CC3)nn2)c1	-16%
COc1cccc(NC(=O)[C@@H]2C[C@@H](c3ccc(F)cc3)N(CCOc3ccccc3)C2)c1	-10%[44.1 µM]
O=C(CC1CCCCC1)N1CC(F)(F)C[C@H]1c1nnc(C2CC2)o1	7%
COc1ccccc1-c1cnc(Nc2cncnc2)c2c1CCO2	i
CCn1cc(-c2ccncc2)cc1C(=O)NCc1cccc(F)c1	0%
COc1ccc(C2C=C(c3ccc(C)cc3)Nc3c(C(=O)Nc4ccccc4)cnn32)cc1 (configuration not stated)	8.9µM*
CCS(=O)(=O)N1CCCCCCNC(=O)[C@@H]2C[C@@H](C(=O)N3CCc4ccccc4C3)C[C@@H]21	i
COc1ccccc1CNC(=O)C1CCN(c2cn[nH]c(=O)c2)C1 (configuration not stated)	1%
COc1ccccc1-c1ccc(CN2CCN(c3ccc(Cl)nn3)C(=O)C2)cc1	-12%
CN(Cc1ccc(C(F)(F)F)cc1)C1CCc2ccccc21 (configuration not stated)	-8%[44.1 µM]
O=C(c1ccccn1)N1CCCC2(CC(c3cccnc3)=NO2)C1 (configuration not stated)	2%
COCCN1C(=O)CC[C@]2(C(=O)N3CCC(N4CCCCC4)CC3)CCCC[C@@H]12	-7%
O=C(C1CN(c2ccccc2)C(=O)N1)N1CCCC1 (configuration not stated)	17%[44.1 µM]
O=C(c1ccc2c(c1)N(Cc1ccc(F)cc1)C(=O)c1ccccc1S2=O)N1CCOCC1 (configuration not stated)	-15%
Cc1ccccc1Nc1c(-c2ccc(O)cc2)nc2c(C)cccn12	11µM*
COc1ccc(OC)c(NC(=O)C(C)n2c(=O)c(-c3ccccc3NC(C)=O)nc3ccccc32)c1 (configuration not stated)	11µM*
O=C(NCC(c1cccnc1)N1CCN(c2ccccc2F)CC1)C(=O)Nc1ccc(F)cc1F (configuration not stated)	3.2µM*
COCC(=O)NC1CCC12CCN(S(=O)(=O)c1cn(C)cn1)CC2 (configuration not stated)	-25%
CCn1cc(-c2ccncc2)cc1C(=O)N1CCOCC1	-4%
Cc1ccc(-c2nnc(C3CN(C(=O)c4cc(C)nn4C)CC34CCOCC4)o2)cc1 (configuration not stated)	i
SMILES	Pf Dd2 inh
Cc1cc2c(n1-c1ccc(C(=O)NCCc3ccccc3)cc1)CCC(C)C2 (configuration not stated)	-21%
Cc1cc2nc3n(c(=O)c2n1CC(=O)NC1CCc2ccccc21)CCCCC3 (configuration not stated)	-23%
O=C(O)c1cccc(-c2n[nH]c3c2CC(=O)N(CCOc2ccccc2)C3)c1	-12%[44.1 µM]
O=C1CC(c2ccccc2)N(Cc2ccncc2)CCCN(C(=O)c2cc3ccccc3[nH]2)CCN1 (configuration not stated)	3.5µM*
O=C(CCC[C@@H]1[C@H]2CCCN3CCC[C@@H](CN1C(=O)Nc1ccccc1F)[C@@H]23)Nc1ccccc1	-5%
COCc1cc(C[C@@H]2C[C@H](NC(=O)c3ccnc(Cl)c3)C2(C)C)no1	i
Cn1cc(CN2C[C@@H]3OCC(=O)N[C@@H]3C2)c2ccccc21	i
CCOc1ccccc1C(=O)NCC(c1cccs1)S(=O)(=O)c1ccc(F)c(C)c1 (configuration not stated)	20%
CCOc1ncccc1C(=O)N[C@H](c1cncc(OC)c1)C1CC(O)C1 (some centres not stated)	-4%
O=C(C[C@H]1NC(=O)c2ccccc2NC1=O)NCCc1ccccn1	-5%
COCCNc1ccc(-c2noc([C@@H]3CCCN3Cc3cc(OC)c(OC)c(OC)c3)n2)cn1	8.9µM*
O=C1NC2(CCN(Cc3ccsc3)CC2)COc2ccccc21	3.2µM*
Cc1cc(N2CCCCC2)nc2ccc(NC(=O)/C=C/c3ccccc3OC(C)C)cc12	2.8µM*
c1ccc2c(Cc3nnc([C@H]4CCN(CC5CC5)C4)o3)c[nH]c2c1	i
CNc1ncccc1C(=O)N[C@H](c1cccs1)C1CC(O)C1 (some centres not stated)	-20%
COc1cccc(CNC(=O)[C@@H]2C[C@@H](O)CN2C2CCN(C(=O)C3CCCC3)CC2)c1	i
COc1cccc([S+](=O)([O-])N2CCC3(CC2)C(=NC2CCCC2)NC(=O)N3c2cccnc2)c1	44%
O=C1NCc2ccccc2CC12CCCCN2Cc1cccc(F)c1 (configuration not stated)	-29%
O=S1(=O)CCCN1C1CCN(Cc2cccc3ccccc23)CC1	-6%
O=C1NC(=NC2CCCCC2)C2(CCCN(Cc3ccc(F)cc3)C2)N1c1cc(F)cc(F)c1 (configuration not stated)	7.9µM*
COc1ccccc1N1CCN([C@@H]2[C@H](O)[C@H](CO)O[C@@H]2CNC(C)C)CC1	i
Cc1noc(C)c1-c1cc(-c2ccccc2)cn2cncc12	5.6µM*
O=C1NC(=NC2CCCCC2)C2(CCN(Cc3ccccc3)CC2)N1c1cc(F)cc(F)c1	60%
Cc1ccc(NC(=O)N2CCC(Cc3nncn3Cc3ccccc3)C2)cc1C (configuration not stated)	-6%
O=C1C[C@@H]2CCN(C(=O)COc3ccccc3)C[C@@H]2CCN1CCN1CCOCC1	i
SMILES	Pf Dd2 inh
CC1(c2ccccc2)N(Cc2ccccc2F)C(=O)OC12CCN(C(=O)CN1CCOCC1)CC2 (configuration not stated)	i
CC(C)CN1C(=O)c2ccccc2C(C(=O)NC(C)C)C12CCCCC2 (configuration not stated)	2%
O=C(Nc1ccccc1F)N1CCC(N2C(=O)C3(CCCCC3)C2c2ccncc2)CC1 (configuration not stated)	4.5µM*
O=C(Nc1cnc(-c2cccc(Cl)c2)nc1)c1cc(F)cc(F)c1	-11%
O=C1NC(=NC2CCCCC2)C2(CCN(Cc3ccc(F)cc3)CC2)N1c1cccnc1	4%
CC1=C[C@@H](CN2CCN(C)CC2)[C@H](C(C)C)C[C@H]1Cc1nnc(C)o1	i
CNCc1ccc(C(F)(F)F)cc1	-1%[44.1 µM]
COc1ccc(F)c(F)c1CN1CCC2(CCNCC2)C1	-23%
Cc1nc(C)c(C(=O)N2CC[C@H]3C(=O)NCCCCCCN(Cc4ccncc4)[C@@H]3C2)s1	-14%
Cc1cc2ncc(C(=O)NC(C)c3ccc(F)cc3)cn2n1 (configuration not stated)	-7%[44.1 µM]
O=C(Nc1cnc(-c2ccc(F)cc2)nc1)c1ccco1	i
CC(=O)c1ccc(N2CCN(S(=O)(=O)c3ccc4[nH]c5c(c4c3)CCCCC5)CC2)cc1	i
O=C(NCc1cnccn1)C1CCCN(c2cnn(Cc3ccccc3)c(=O)c2)C1 (configuration not stated)	-16%
COc1ccc(-c2ccccc2NC(=O)C2CCCN(Cc3cnc(SC)nc3)C2)cc1 (configuration not stated)	-25%
O=C(c1cc2ccccc2oc1=O)N1CCC2(CCCN(Cc3ccccc3F)C2)C1 (configuration not stated)	-2%
CC(=O)N1CCC2(CC1)CN(C(=O)N(C)C)Cc1ccccc1O2	6%
CCCc1cc(N2CCC(N[C@@H]3CCNC3)CC2)nc(C)n1	-11%
CN(C)[C@@H]1CN(C(=O)c2cccc(C#N)c2)C[C@H]1CO	9%
COc1ccc(N2CCN(C(=O)c3cn(C4CCCCC4)c(=O)c4c3c3ccccc3n4C)CC2)cc1	5µM*
Cn1ncc(N2CCCC(CC(=O)N3CCSCC3)C2)cc1=O (configuration not stated)	-9%
Clc1ccccc1C1(c2ccnc(NC3CCC3)n2)CCNCC1	7.1µM*
CC(=O)N1CCC(Oc2ccccc2-c2nc(-c3ccccc3)no2)C1 (configuration not stated)	i
Cc1cccc(OCCCCn2c(C3CC(=O)N(c4ccc(C)cc4C)C3)nc3ccccc32)c1 (configuration not stated)	11µM*
COc1ccc(C)cc1NS(=O)(=O)c1cc2c3c(c1)CC(=O)N3CCC2	19%
